Results reported in PubChem BioAssay (NCATS).
Records with an inconclusive call do not appear. Where a call stands in place of a potency, no number is given. Active and inactive are the calls of the source. Calls follow the shape of the dose curve; as a rule, active = well fitted inhibition curve with a large enough effect; inconclusive = small, poorly fitted or top-dose-only effect; inactive = flat fitted curve, though single readings scatter.
Potency is read from the fitted curve at half-maximal effect.

What follows are compounds tested on CP203 (assay: qHTS profiling for inhibitors of Plasmodium falciparum proliferation (AID 504749; also: nearly all actives have a fitted effect of over 60% in size)). Details: P. falciparum in erythrocytes, SYBR Green DNA, 72 h; series mostly up to 28.7 µM.
Source text: NIH National Institute of Allergy and Infectious Diseases [NIAID] NIH Chemical Genomics Center [NCGC] MLPCN Grant: None Assay Provider: Xinzhuan Su, NIAID NCGC Assay Overview: Plasmodium falciparum is a virulent malarial parasite that kills 1-2 million people worldwide each year. Transmitted by mosquitoes, the sporozoite form of the parasite enters the blood stream to infect hepatocytes, where they become merozoites that infect red blood cells (erythrocytes). Within erythrocytes, merozoites begin a […] cycle of growth and division, after which the parasite is released to infect new red blood cells. Gametocytes, which form within erythrocytes as well, circulate in the bloodstream and are ingested by the mosquito, thereby completing the life cycle. To profile malarial isolates for differential chemical responses and to identify inhibitors of malarial growth, an assay that measures P. falciparum growth and replication within erythrocytes was employed. This assay uses a DNA binding fluorescent dye (SYBR Green) to detect parasite DNA following cell lysis. Because mature erythrocytes lack DNA, only Plasmodium-derived DNA is detected.
NCGC Assay Protocol Summary: The SYBR Green viability assay was adapted from a method described previously (Plouffe et al., 2008). For screening 3 ul culture medium was dispensed into 1536 well black clear bottom plates (Aurora Biotechnologies) using a Multidrop Combi (Thermo Fisher Scientific Inc.), 23 nL compounds in DMSO were added by a pin tool (Kalypsys), and 5 ul of erythrocytes infected with P. falciparum (0.3% parasitemia, 2.5% hematocrit final concentration) were added. The plates were incubated at 37 C in a humidified incubator in 5% CO2 for 72 h, and 2 ul lysis buffer (20 mM Tris HCl, 10 mM EDTA, 0.16% saponin, 1.6% triton X, 10X SYBR Green I supplied as 10,000X […] by Invitrogen) was added to each well. The plates were mixed for 25 sec with gentle shaking and incubated overnight at room temperature in the dark. The following morning, fluorescence intensity at 485(14) nm excitation and 535(25) nm emission wavelengths was measured on an EnVision (Perkin Elmer) plate reader. Plate reads were normalized relative to the control inhibitor (0.29 uM artemisinin) and vehicle (DMSO) wells present on each plate and then corrected by an algorithm using vehicle-only control plates at the beginning and end of the compound plate stack.
For `Cc1c(C(N)=O)cc([N+](=O)[O-])cc1[N+](=O)[O-]`, the Potency was “inactive”. In the case of `C[C@H](O)C(=O)Nc1c(I)c(C(=O)NC(CO)CO)c(I)c(C(=O)NC(CO)CO)c1I`, the Potency is reported as “inactive”. With `O=C(COc1ccc(Cl)cc1)N1CCN(Cc2ccc3c(c2)OCO3)CC1` the Potency was “inactive”. `COc1c(C)c2c(c(O)c1C/C=C(\C)CCC(=O)O)C(=O)OC2` was tested, and the Potency was 3.22 µM (active). For `COc1cc(C(=S)N2CCOCC2)cc(OC)c1OC`, the Potency was “inactive”. `O=C(O)c1cc2cc(Cc3cccnc3)ccc2o1` was tested, and the Potency was “inactive”. In the case of `CC(C)(Oc1ccc(Cl)cc1)C(=O)O`, the Potency is reported as “inactive”. With `O=C(Nc1ccc(Oc2ccc(Cl)cc2)c(Cl)c1)c1cc(I)cc(I)c1O` the Potency was “inactive”. With `C[C@]12CC[C@@H]3c4ccc(O)cc4CC[C@H]3[C@@H]1CC[C@@H]2O` the Potency was “inactive”. In the case of `c1ccc(OCc2ccc(CCCN3CCOCC3)cc2)cc1`, the Potency is reported as “inactive”. With `CNCCC=C1c2ccccc2CCc2ccccc21` the Potency was 7.57 µM (active). `C[C@H]1C[C@H]2[C@@H]3CCC4=CC(=O)C=C[C@]4(C)[C@@]3(Cl)[C@@H](O)C[C@]2(C)[C@@]1(O)C(=O)CO` was tested, and the Potency was “inactive”. `CC1(C)CCC(NC(=O)[C@@H](N)CCC(=O)O)CC1` was tested, and the Potency was “inactive”. `CCCOC(C(=O)OC1CCN(C)CC1)(c1ccccc1)c1ccccc1` was tested, and the Potency was “inactive”. With `CC(=O)OCC(=O)[C@@]1(OC(C)=O)[C@@H](C)C[C@H]2[C@@H]3C[C@H](F)C4=CC(=O)C=C[C@]4(C)[C@@]3(F)[C@@H](O)C[C@@]21C` the Potency was “inactive”. `Cc1ccc(C(=O)C(C)CN2CCCCC2)cc1` (stereo not given) was tested, and the Potency was “inactive”. For `CC/C(=C(/CC)c1ccc(O)cc1)c1ccc(O)cc1`, the Potency was “inactive”. For `N[C@@H](Cc1cnc[nH]1)C(=O)O`, the Potency was “inactive”. For `CC(O)(P(=O)(O)O)P(=O)(O)O`, the Potency was “inactive”. `Cc1c(F)c(N2CCNC(C)C2)cc2c1c(=O)c(C(=O)O)cn2C1CC1` (stereo not given) was tested, and the Potency was “inactive”. In the case of `CCN(CC)C(=O)/C(C#N)=C/c1cc(O)c(O)c([N+](=O)[O-])c1`, the Potency is reported as “inactive”. In the case of `CCCCCCCCCCCCCCCCCC(=O)OCC(O)CO` (stereo not given), the Potency is reported as “inactive”. With `Cc1cc(O)c(C(C)C)cc1Cl` the Potency was “inactive”. With `Nc1ccc(/C=C/c2ccc(N)cc2S(=O)(=O)O)c(S(=O)(=O)O)c1` the Potency was “inactive”. In the case of `Oc1ccc(O)cc1`, the Potency is reported as 15.1 µM (active). For `Nc1ccc(C(=O)O)cc1`, the Potency was “inactive”. For `CCCCCCC[N+](CC)(CC)CCCCc1ccc(Cl)cc1`, the Potency was 1.81 µM (active). `CC(O)C(=O)O` (stereo not given) was tested, and the Potency was “inactive”. With `CCC(=O)c1c(O)cc(O)cc1O` the Potency was “inactive”. `CN1CCC(=C2c3ccccc3Sc3ccccc32)CC1` was tested, and the Potency was 3.79 µM (active). In the case of `CCCCOc1cc(C(=O)NCCN(CC)CC)c2ccccc2n1`, the Potency is reported as “inactive”. In the case of `CC(C)(C)CC(C)(C)c1ccc(O)c(Cc2ccc(Cl)cc2Cl)c1`, the Potency is reported as 1.69 µM (active). `COC1=CC(=O)C[C@@H](C)[C@]12Oc1c(Cl)c(OC)cc(OC)c1C2=O` was tested, and the Potency was “inactive”. For `CC(C)(CO)[C@@H](O)C(=O)NCCCO`, the Potency was “inactive”. With `N[C@H](CO)C(=O)O` the Potency was “inactive”. With `CC(C)(C)CC(C)(C)c1ccc(OCCOCC[N+](C)(C)Cc2ccccc2)cc1` the Potency was 4.78 µM (active). For `CCOc1ccc(NC(=O)CC(C)O)cc1` (stereo not given), the Potency was “inactive”. For `Nc1cc(Cl)c(NC2=NCCN2)c(Cl)c1`, the Potency was “inactive”. For `Cc1cc(N)c2cc(NC(=O)Nc3ccc4nc(C)cc(N)c4c3)ccc2n1`, the Potency was 5.36 µM (active). In the case of `O=C(CCN1CCC(c2ccccc2)C1)c1ccc2c(c1)OCCO2` (stereo not given), the Potency is reported as “inactive”.
